Screening results deposited in PubChem by National Center for Advancing Translational Sciences (NCATS).
Compounds with a hit are over-represented: about 8% of the library has one in this group of screens.
SW480 rerep: induces DNA re-replication in SW480 colon adenocarcinoma cells. SW480 DNA re-replication, Hoechst DNA content imaging, 48 h. Potency, µM (series often up to 46.1 µM), for the others: at the highest dose re-replication activation, usual class: activators. actives 1.8% (n = 340,000). AID 624297; further: % of control where 0% means no effect; nearly all actives have a fitted effect of over 55% in size
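Quantitative HTS format with DMSO vehicle controls; 48 hr drug incubation at 37 C, then 40 min Hoechst staining and scanning imager measurement at 405 nm excitation.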
HT1080 IDH1KD tx: kills HT-1080 cells with IDH1 knockdown; HT-1080 IDH1 knockdown viability, ATP luminescence, 48 h; Potency, µM (top dose mostly 46.1 µM), without a hit: at the highest dose activity, negative = toxicity, hits mostly cytotoxic; actives 2% (n = 360,000);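 further: 0% = DMSO wells and -100% = cell-free medium wells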
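Using the IDH1-knockdown HT-1080 line run in the same batch and compound series as the NT line, viability after 48 h at 37 °C was determined by CellTiter-Glo luminescence and expressed as % activity.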
MCF10A rereplic: DNA re-replication induction in MCF 10a cells. actives 2.9% (n = 350,000). MCF 10A DNA re-replication, Hoechst nuclear intensity, 48 h. Potency, µM (doses to about 46.1 µM), inactives show at the highest dose activity, positive = re-replication, usual class: activators; further: % of control where 0% means no effect; nearly all actives have a fitted effect of over 50% in size
KB-3-1 cytotox: KB-3-1 parental cell cytotoxicity | Potency, µM (titrated, usually from 46.1 µM), most hits filed as cytotoxic | actives 1.4% (n = 400,000) | KB-3-1 viability, CellTiter-Glo ATP luminescence, 72 h; further: on the % scale 0 is the no-effect control and ±100 the full control effect; nearly all actives have a fitted effect of over 60% in size
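Using CellTiter-Glo luminescence, growth of non-resistant KB-3-1 adenocarcinoma cells is assessed 72 h after pin-tool compound addition at 37 °C. Normalized responses across the concentration series yield fitted curves.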
KB-V1 MDR tox: kills drug-selected multidrug resistant KB-V1 cells. KB-V1 MDR cells viability, CellTiter-Glo, 72 h. Potency, µM (titrated, usually from 46.1 µM), hits mostly cytotoxic. actives 3.4% (n = 400,000); further: on the % scale 0 is the no-effect control and ±100 the full control effect; nearly all actives have a fitted effect of over 60% in size
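Luminescent ATP read-out (CellTiter-Glo, 10 min) measures survival of drug-selected KB-V1 MDR cells after 72 h, 37 degrees C compound exposure. Medium: phenol-red-free DMEM, 10% FBS. Values from fitted concentration-response curves.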
HT1080NT lethal: kills 2HG-producing HT-1080-NT fibrosarcoma cells; AID 686970; Potency, µM (titrated, usually from 46.1 µM), without a hit: top-dose activity, negative = less viability, hits mostly cytotoxic; HT-1080-NT fibrosarcoma viability, CellTiter-Glo ATP luminescence, 48 h; actives 1.6% (n = 360,000);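 further: NT is the 2HG producing partner of a matched IDH1 knockdown line; 0% = DMSO-treated cells and -100% = media-only wells without cells; nearly all actives have a fitted effect of over 55% in size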
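Luminescent CellTiter-Glo readout after 48 hours of compound exposure at 37 degrees C defined viability of HT-1080-NT cells. Activity was normalized to DMSO wells and cell-free media wells; concentration-response curves were fitted and assigned curve classes.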
The depositor's hits bear a star; i = inactive; ? = inconclusive; nt = no result given; [ ] = dose if it differs, or a comment. The call rests on the fitted dose curve; in most records, active means well fitted curve in the direction sought with a large enough effect; inconclusive means small, poorly fitted or top-dose-only effect, or another doubt; inactive means no such curve, though single readings can be large; an effect the other way counts as inactive or inconclusive. Potency means the concentration at half of the fitted maximal effect.

SMILES	SW480 rerep	HT1080 IDH1KD tx	MCF10A rereplic	KB-3-1 cytotox	KB-V1 MDR tox	HT1080NT lethal
COc1ccc(-c2cc3nc(NCc4ccc(NC(C)=O)cc4)n(C)c(=O)c3s2)cc1OC	nt	11.7%	nt	i	i	19.7%
O=C(Cn1cnc([N+](=O)[O-])n1)N/N=C/c1cccc2ccccc12	-8.9%	5.2%	-2.5%	i	i	-1.4%
CC(C)c1ccccc1NC(=O)COC(=O)c1c2c(nc3ccccc13)CCN(Cc1ccccc1)C2	15.4%	?	?	?	?	?
CCS(=O)(=O)c1nc(S(=O)(=O)c2ccc(C)cc2)c(NCCCOC)s1	nt	nt	nt	i	i	nt
CN1CCC(N(C)S(=O)(=O)c2ccc(NC(=O)c3ccc(S(=O)(=O)N(C)C)cc3)cc2)CC1	0.1%	15.9%	3.3%	i	i	5.5%
O=C(NCCSCc1ccccc1)C1CCN(S(=O)(=O)Cc2ccccc2)CC1	nt	nt	nt	i	?	nt
COCc1cc(C)nc(SCC(=O)Nc2nc(C)cs2)c1C#N	?	2.5%	16.4µM*	?	i	?
COc1cccc(-c2nc(CS(=O)(=O)CC(=O)Nc3ccccc3Cl)c(C)o2)c1	-0.4%	-25.0%	3.9%	14.6µM*	6.51µM*	-30.0%
Cc1oc(-c2cccc(Cl)c2)nc1CSc1nncn2c1cc1occc12	nt	nt	nt	i	i	nt
CC(C)Cn1c(C(C)C)nc([N+](=O)[O-])c1S(=O)(=O)c1ccc(F)cc1	18.4µM*	7.08µM*	20.6µM*	?	?	3.55µM*
Cc1c(C(=O)OCCOC(C)C)[nH]c2c1C(=O)CC(C)(C)C2	2.9%	14.8%	-0.8%	i	i	8.9%
COc1cc(OC)c(NC(=O)c2cc(C(C)=O)n3ccccc23)cc1Cl	nt	nt	nt	i	i	nt
COc1cccc(CNC(=O)c2ccc3nc(CCc4ccccc4)oc3c2)c1OC	nt	nt	nt	i	i	nt
O=C(c1ccc(Br)s1)N1CCN(c2ccccn2)CC1	5.6%	0.9%	-0.2%	i	?	-0.9%
CCc1ccccc1NC(=O)Cn1nnc(C(=O)NCc2cccc(OC)c2)c1N	?	?	7.31µM*	7.31µM*	?	-2.9%
COc1ccc(-c2cc(C(F)(F)F)n3nc(C(=O)N4CCCCC4)cc3n2)cc1OC	?	-6.1%	-4.5%	?	10.3µM*	0.7%
COc1ccccc1NC(=O)CSc1ncn(-c2ccccc2)n1	-4.0%	-1.4%	-4.0%	i	16.4µM*	-4.1%
Cc1ccc2c(=O)cc(C(=O)Nc3ccc(S(=O)(=O)N(C)Cc4ccccc4)cc3)oc2c1C	nt	nt	nt	i	i	nt
Cc1cccc(/C=N/NC(=O)Cc2ccc(Cl)cc2)c1O	?	?	8.7%	?	i	-27.3%
COc1ccc(C(=O)NC(=S)Nc2cccc(S(=O)(=O)N3CCOCC3)c2)cc1	?	13µM*	16.4µM*	5.8µM*	5.17µM*	14.6µM*
COc1ccc(CCNC(=O)c2cc(S(=O)(=O)N3CCCCC3)ccc2Cl)cc1	18.4µM*	-0.4%	?	i	i	0.2%
CSC(=Nc1ccccc1)N=C(SCc1ccccc1)N(C)C	7.31µM*	13µM*	?	4.11µM*	5.8µM*	20.6µM*
COc1ccc(CC(=O)NCc2ccc(-n3cccc3)cc2)cc1OC	5.17µM*	1.84µM*	5.8µM*	4.11µM*	8.2µM*	4.61µM*
CCOC(=O)Cn1c2c(c(=N)c3c1CCC3)CCC2	-3.1%[9.22 µM]	-23.3%	3.0%	?	i	-4.1%
O=C(Cc1ccc(-n2cccc2)cc1)NCc1cccs1	?	2.59µM*	?	1.64µM*	1.16µM*	2.31µM*
SMILES	SW480 rerep	HT1080 IDH1KD tx	MCF10A rereplic	KB-3-1 cytotox	KB-V1 MDR tox	HT1080NT lethal
CCCCOCC(O)Cn1c(C)nc2ccccc21 (centres undefined)	-1.1%	-3.5%	2.2%	i	?	12.9%
O=C(Cn1cc(COc2ccc(Br)cc2[N+](=O)[O-])nn1)c1ccc(O)cc1	9.2µM*	-1.3%	13.7%	i	i	-1.0%
Cc1ccc(O)c(NC(=O)c2noc3c2CCc2ccccc2-3)c1	14.6µM*	-0.9%	?	i	i	9.5%
COc1ccc(-n2c(N)c(C(=O)NCc3ccco3)c3nc4ccccc4nc32)c(OC)c1	2.06µM*	-18.3%	7.08µM*	i	i	-2.3%
COc1ccc(C[C@H]2CN3C(=NC[C@@H]3Cc3ccccc3)N2CCNC(=O)CCC2CCCCC2)cc1	?	?	?	?	16.4µM*	?
CCC1=Nc2cc(C(=O)NCc3cccnc3)ccc2Sc2ccc(C)cc21	3.66µM*	2.59µM*	2.31µM*	?	?	2.31µM*
CCCc1nn2c(=O)cc(COc3ccc(/C=C(\C#N)C(=O)Nc4ccccc4)cc3)nc2s1	nt	nt	nt	i	?	nt
CC(=O)Nc1ccc(Br)c2ccccc12	-13.1%	-5.4%	3.8%	i	i	-4.3%
CCOc1ccc(CCNC(=O)Cc2ccc(NC(=O)C3=C(C)OCCS3)cc2)cc1	-3.0%	0.5%	3.1%	i	i	-4.5%
O=C(Nc1ccc(F)c(Cl)c1)N1CC=C(c2c[nH]c3ccccc23)CC1	nt	nt	nt	i	i	nt
O=C(Nc1ccc2oc(-c3ccncc3)nc2c1)c1ccccc1	-0.1%	18.5%	-0.6%	i	i	25.4%
CCOC(=O)c1ccc2c(c1)sc1nc(-c3ccc(OCC)cc3)cn12	nt	nt	nt	i	i	nt
N#Cc1c(-c2ccc(Cl)cc2)c2c([nH]c1=O)-c1ccccc1OC2	5.8µM*	4.2%	1.84µM*	i	i	1.0%
CCOC(=O)c1cc(-c2ccccc2)n(-c2cccc(C(=O)N(C)c3ccc(C)cc3)c2)c1C	nt	nt	nt	16.4µM*	?	nt
OC1(c2ccc(Br)cc2)CCNCC1	-8.3%	?	-1.4%	i	i	22.4µM*
Cc1cccc(NC(=O)CN2CCN(CC(=O)NCc3ccc(Cl)cc3Cl)CC2)c1C	-3.8%	10.8%	-6.5%	i	3.66µM*	-3.2%
O=C(NCC(c1cccs1)N1CCOCC1)c1cc(S(=O)(=O)N2CCOCC2)c(Cl)cc1Cl (centres undefined)	?	8.6%	4.3%	i	i	14.7%
CCOC(=O)c1sc(C)c2c1NC(C)(c1cccs1)NC2=O (centres undefined)	6.7%	?	-0.7%	i	5.17µM*	-27.8%
Cc1cc(CC(C)C)n(-c2nc3ccccc3c(=O)n2OCC(=O)N(C)C)n1	-3.3%	-1.1%	2.9%	i	i	-8.0%
O=C(NN=Cc1ccc(O)cc1)C(=O)NN=Cc1ccc(O)cc1	-4.2%	-8.6%	-22.1%	i	i	-15.8%
COc1ccc(OC)c(/C=C/c2nc3ccccc3c(=O)n2-c2ccc(F)c(Cl)c2)c1	nt	nt	nt	?	i	nt
